Results on 95 compounds are retold here after PubChem BioAssay AID1851 (National Center for Advancing Translational Sciences (NCATS), 2009).

The campaign covered roughly 16,000 compounds. About 5,100 (32%) were called active. Another 25% or so got no clear call; they are omitted. Calls follow the shape of the dose curve; as a rule, active = well fitted curve in the direction sought with a large enough effect; inconclusive = small, poorly fitted or top-dose-only effect, or effect the other way; inactive = no such curve, though single readings can be large or run the other way. The list shows a part of the results.

As a reminder, the AC50 is the concentration at which the activity in the assay is half-maximal.
% is scaled to controls: 0 for no effect and ±100 for the full control effect.

The test deals with Cytochrome P450 3A4 (Homo sapiens) (UniProt P08684). The experiment in a line: Cytochrome panel assay with activity outcomes. The following applies: recombinant CYP, pro-luciferin dealkylation, luminescence, p450-cyp3a4; series mostly up to 57.1 µM.
Chain of Cytochrome P450 3A4 (Homo sapiens) (P08684 whole entry, looked up): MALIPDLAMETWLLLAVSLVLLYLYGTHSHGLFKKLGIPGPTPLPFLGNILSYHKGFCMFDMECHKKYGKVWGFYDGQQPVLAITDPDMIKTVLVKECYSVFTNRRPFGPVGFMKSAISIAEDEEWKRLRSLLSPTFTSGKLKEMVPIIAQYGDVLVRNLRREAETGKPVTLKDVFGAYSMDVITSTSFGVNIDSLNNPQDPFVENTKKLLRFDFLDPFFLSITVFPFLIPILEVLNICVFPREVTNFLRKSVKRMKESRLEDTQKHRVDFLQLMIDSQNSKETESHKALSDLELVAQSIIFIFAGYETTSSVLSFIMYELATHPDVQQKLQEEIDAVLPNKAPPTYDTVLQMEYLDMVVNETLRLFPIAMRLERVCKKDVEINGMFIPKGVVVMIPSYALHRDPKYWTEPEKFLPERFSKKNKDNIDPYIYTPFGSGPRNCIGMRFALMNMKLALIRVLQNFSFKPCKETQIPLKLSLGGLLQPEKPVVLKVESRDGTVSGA
On to `Cn1c(C(F)(F)F)nc2c(=O)oc3ccccc3c21`, for which the AC50 result was “inactive”.
As for `CC(NC(=O)CSc1nc(=O)cc(N)n1CCc1ccccc1)c1ccccc1` (stereo not given), the half-maximal activity concentration (AC50) is 0.178 µM (active).
The same measure, in the same setting: for `O=C(c1ccccc1)N(Cc1ccco1)C1CCS(=O)(=O)C1` (stereo not given) the value was “inactive”.
Take `CCOc1cc(/C=C2/C(=N)N3C=CSC3=NC2=O)ccc1OCCCOc1ccccc1C`: the AC50 was 15.8 µM (active).
Take `COc1ccc(C(=O)N2CCC3(CCN(Cc4ccncc4)CC3)CC2)cc1`: the AC50 is 15.8 µM (active).
Same read-out and setting: as for `COCc1nnc(NC(=O)CCN2C(=O)c3ccccc3C2=O)s1`, the entry is “inactive”.
Turning to `COCCCNC(=O)C1C2C=CC3(CN(Cc4ccc(C)cc4)C(=O)C13)O2` (stereo not given), the AC50 was 7.94 µM (active).
Take `O=C(O)c1nnsc1-c1ccc(-c2snnc2C(=O)O)cc1`: the activity, negative = inhibition is -0.252% [at 11.4 µM] (inactive).
Consider `c1ccc(-n2cnc3cc(NCc4cccs4)ccc32)cc1`, for which the AC50 was 7.08 µM (active).
Same read-out and setting: for `CCc1noc(C)c1C(=O)Nc1nc(-c2cc(C)ccc2C)c(C)s1` the value was 3.55 µM (active); for `CN(C)[C@H]1C(=O)C(C(=O)NCN2CCCC2)=C(O)[C@]2(O)C(=O)C3=C(O)c4c(O)cccc4[C@@](C)(O)[C@H]3C[C@@H]12`, “inactive”.
As for `CCNC(=S)N1CCC(NC(=O)C2CCCCC2)CC1`, the concentration at half-maximal activity (AC50) is 14.1 µM (active).
`COc1ccccc1CN1CC2(CCN(S(C)(=O)=O)CC2)C1`: the AC50 entry was “inactive”.
Consider `COc1ccc(S(=O)(=O)N2CCCCCC2)cc1N(C)S(=O)(=O)c1ccc(Cl)cc1`, for which the activity, negative = inhibition is -26.2% [at 2.29 µM] (inactive).
Take `O=c1[nH][nH]c(C(F)(F)F)c1C=Nc1ccccc1`: the AC50 result was “inactive”.
The same measure, in the same setting: as for `N#Cc1cccc(NC(=O)N2CC[C@@]3(CCCN(C(=O)c4cccc(F)c4)C3)C2)c1`, the figure is 10 µM (active); as for `O=C(O)c1cc(=O)c2c(OCC(O)COc3cccc4oc(C(=O)O)cc(=O)c34)cccc2o1`, “inactive”; as for `Cc1ccccc1NC(=S)NN1CCN(C)CC1`, “inactive”.
Regarding `COc1ccccc1NC(=S)NC(=O)c1ccc(-c2ccc(Cl)cc2)o1`, the activity, negative = inhibition was -7.71% [at 2.29 µM] (inactive).
Regarding `CN1CCN(c2ncc3nc(-c4cccc(C#N)c4)c(=O)n(C)c3n2)CC1`, the AC50 entry was “inactive”.
On the same count and under the same terms, as for `N#C/C(=C\c1ccc(O)c(O)c1)C(=O)Nc1ccccc1`, the figure is 15.8 µM (active); as for `COc1ccccc1CN1CCC2(CC1)CCN(S(=O)(=O)c1ccccc1)CC2`, “inactive”.
Same read-out and setting: as for `Cn1c(=O)c2[nH]cnc2n(C)c1=O`, the entry is “inactive”.
Take `CCC(C)C(NC(=O)OCc1ccccc1)C(=O)OCN1C(=O)c2ccccc2C1=O` (stereo not given): the AC50 is 7.08 µM (active).
Consider `Brc1ccc2ncnc(Nc3cccc4ccccc34)c2c1`, for which the activity, negative = inhibition is 20.8% [at 2.29 µM] (inactive).
`C[C@@]12CC3CC(N)(C1)C[C@@](C)(C3)C2`: the AC50 result was “inactive”.
`Cc1c(C)c2c(C)[nH]nc2oc1=O`: the activity, negative = inhibition is 4.7% [at 11.4 µM] (inactive).
On to `CC(C)(C)c1nnc(NC(=O)NS(=O)(=O)c2ccccc2)s1`, for which the AC50 entry is “inactive”.
The same measure, in the same setting: for `CC1=NN(c2ccc(C)cc2C)C(=O)C1C(c1ccccc1)C1C(=O)N(c2ccc(C)cc2C)N=C1C` (stereo not given) the value was 11.2 µM (active).
Regarding `COc1ccc(NC(=O)C2CC(=O)NC3=C2C(=O)CC(C)(C)C3)cc1` (stereo not given), the AC50 result is “inactive”.
On to `N[C@H](CCC(=O)NCS(=O)(=O)O)C(=O)O`, for which the AC50 entry was “inactive”.
Regarding `CC1(C)OC(=O)C(=CNCC(O)c2ccccc2)C(=O)O1` (stereo not given), the activity, negative = inhibition is 20.4% [at 11.4 µM] (inactive).
As for `COc1ccc(C2(CNC(=O)/C=C/c3ccco3)CCCC2)cc1OC`, the AC50 was 3.55 µM (active).
On to `Cc1cccc(Cn2ncc(Cl)c(Cl)c2=O)c1`, for which the concentration at half-maximal activity (AC50) is 14.1 µM (active).
On to `Cc1ccc(C(=O)NCC2CCCO2)cc1N1CCCC1=O` (stereo not given), for which the AC50 entry is “inactive”.
The same measure, in the same setting: as for `Cc1ccccc1OCC(O)Cn1c(NCc2ccccc2)nc2c1c(=O)[nH]c(=O)n2C` (stereo not given), the figure is 11.2 µM (active).
Consider `COCCn1c(=O)c(-c2cccc(C#N)c2)nc2cnc(N3CCNCC3)nc21`, for which the concentration at half-maximal activity (AC50) was 20 µM (active).
The same measure, in the same setting: as for `Nc1nnc(CC(=O)N/N=C/c2cccc([N+](=O)[O-])c2)s1`, the figure is 28.2 µM (active).
Same read-out and setting: for `CCOC(=O)c1ccccc1OCc1cc(/C=N/n2cnnc2)ccc1OC` the value was “inactive”.
Same read-out and setting: for `O=c1c(-c2cccs2)nc2cnc(Oc3ccccc3)nc2n1C1CC1` the value was “inactive”.
`CNC(=O)c1ccc(-c2sc3nc(N4CCOCC4)c4c(c3c2N)CC(C)(C)OC4)o1`: the concentration at half-maximal activity (AC50) was 2.82 µM (active).
On the same count and under the same terms, as for `Cc1c(C)c2c(c(C)c1O)CC[C@@](C)(CCC[C@@H](C)CCC[C@@H](C)CCCC(C)C)O2`, the entry is “inactive”; as for `Cc1cc(C)c2c(N=NN(C)C)[nH]nc2n1`, “inactive”.
`O=C(O)/C=C\C(=O)NCc1ccccc1`: the AC50 result is “inactive”.
The same measure, in the same setting: as for `CC1(C)CCC(NC(=O)[C@H](N)CCC(=O)O)CC1`, the entry is “inactive”.
On to `N[C@H](CCC(=O)NCC(=O)O)C(=O)O`, for which the AC50 entry is “inactive”.
On the same count and under the same terms, for `COC(=O)N1CCC2(CC1)CN(C(=O)Nc1cccc(C#N)c1)C2` the value was “inactive”.
With `COc1ccccc1NC(=O)Cn1cncc1-c1ccc([N+](=O)[O-])cc1`, the AC50 was 14.1 µM (active).
The same measure, in the same setting: for `CSc1nc(C)c2c(n1)N(c1ccc(C(F)(F)F)cc1)CC2` the value was “inactive”; for `NC(=O)c1cccc(N)c1`, “inactive”.
`COc1ncc2nc(-c3ccccc3)c(=O)n(-c3ccccc3)c2n1`: the AC50 result was “inactive”.
For `CC(=O)OC1CCC(OC(C)=O)c2c1n([O-])c(C)c(C)[n+]2=O` (stereo not given), the AC50 entry is “inactive”.
The same measure, in the same setting: as for `CCCn1nc2cc(C(=O)NCCc3ccc(C)cc3)ccc2c1OCC`, the figure is 6.31 µM (active).
With `O=C(CSc1nc2ccccc2o1)Nc1nc2ccccc2s1`, the activity, negative = inhibition is -7.57% [at 2.29 µM] (inactive).
As to `CC(C)NC(=O)N1CCC2(CC1)CCN(S(C)(=O)=O)CC2`, the AC50 entry is “inactive”.
As to `O=c1[nH]c2cc(Br)cnc2nc1/C=C(\O)c1ccc(F)cc1`, the AC50 is 5.01 µM (active).
As to `COC(=O)CSc1ccc2nnc(-c3ccc(F)cc3)n2n1`, the AC50 entry is “inactive”.
The same measure, in the same setting: as for `COc1ccc(C(=O)NCS(=O)(=O)c2ccc(C)cc2)cc1`, the figure is 14.1 µM (active); as for `C[C@@H](C(=O)Cc1ccc2ccccc2c1)[C@@H]1C[C@@]1(C)[C@@H](NP(=O)(c1ccccc1)c1ccccc1)c1ccccc1`, 1 µM (active).
Same read-out and setting: for `CCOc1ccc(C(=O)Cc2cc(OC)c(OC)cc2[N+](=O)[O-])cc1` the value was 7.94 µM (active); for `CCOc1ccc(-c2nnc3ccc(SC)nn23)cc1`, “inactive”.
For the compound `CCOC(=O)C1=C(CN2c3ccccc3CC2C)NC(=O)NC1c1ccccc1` (stereo not given), the AC50 is 15.8 µM (active).
With `COC(=O)c1cccc(C(=O)Nc2ccc(C)cc2)n1`, the AC50 was 12.6 µM (active).
In the case of `CCOC(=O)N/N=C1/C[C@@H](O)[C@@H](O)[C@@H]2[C@@H]3C(=O)N(C(C)(C)C)C(=O)[C@H]3CC[C@@H]12`, the activity, negative = inhibition is -11.7% [at 11.4 µM] (inactive).
`CSc1nc(C)c2c(n1)N(c1ccc(C(C)C)cc1)CC2`: the AC50 result was “inactive”.
Still for that read-out and setting: for `O=C(c1cc(C(F)(F)F)cc(C(F)(F)F)c1)N1CCC2(CCN(Cc3ccccc3)CC2)CC1` the value was “inactive”; for `O=c1[nH]ncn2cccc12`, “inactive”.
On to `Cn1cccc1C(=O)N1CCC2(CCN(C(=O)Nc3cccc(F)c3)CC2)CC1`, for which the AC50 entry was “inactive”.
Still for that read-out and setting: as for `COC(=O)c1cc(NC(=O)N2c3ccccc3Sc3ccccc32)cc(C(=O)OC)c1`, the figure is 7.94 µM (active); as for `c1ccc(CN2c3ccccc3-c3nc4ccccc4n3C2c2ccccn2)cc1` (stereo not given), 3.16 µM (active); as for `Cc1noc(NS(=O)(=O)c2ccc(N/C=C/C(=O)c3ccc4c(c3)OCO4)cc2)c1C`, 11.2 µM (active).
For `COc1cccc(C(c2c(C)[nH]n(-c3ccccc3)c2=O)c2c(C)[nH]n(-c3ccccc3)c2=O)c1O`, the AC50 entry was “inactive”.
On to `CCNCCCNCCCNCCCNCC`, for which the AC50 entry was “inactive”.
For the compound `CNc1cc(CSC)nc(SCc2ccc(Cl)c(Cl)c2)n1`, the half-maximal activity concentration (AC50) was 5.01 µM (active).
Regarding `COc1cccc(-c2cncnc2NCc2cccc(C)c2)c1`, the half-maximal activity concentration (AC50) was 0.398 µM (active).
Same read-out and setting: as for `CN(C)CCN(Cc1cccs1)c1ccccn1`, the entry is “inactive”; as for `Cn1cc(C(=O)c2cccc(Cl)c2Cl)cc1C(=O)O`, “inactive”; as for `CC1(C)SC(=S)N(Cc2ccc3c(c2)OCO3)C1N(O)C(=O)NC1CCCCC1` (stereo not given), 1.12 µM (active).
For `COc1cc(CNCc2cccs2)ccc1OCC(=O)NC(C)(C)C`, the concentration at half-maximal activity (AC50) was 4.47 µM (active).
Same read-out and setting: as for `COc1cccc(-c2ccc3ncnc(NCc4cccs4)c3c2)c1`, the figure is 7.94 µM (active).
In the case of `CN(C)c1ncnc2ccc(-c3cccc(C#N)c3)cc12`, the AC50 is 12.6 µM (active).
Turning to `COCCNc1ncnc2ccc(-c3ccc(N(C)C)cc3)cc12`, the AC50 is 7.94 µM (active).
With `CC[C@H](NC(C)C)[C@H](O)c1ccc(O)c2[nH]c(=O)ccc12`, the AC50 result was “inactive”.
The same measure, in the same setting: for `Cc1nc(SCC(=O)NCCc2ccc(Cl)cc2)nc(C)c1C` the value was 2 µM (active).
On the same count and under the same terms, as for `Cc1nn2c3c(cnc2c1-c1ccccc1)C(=O)CC(c1ccccc1)C3` (stereo not given), the entry is “inactive”; as for `C[n+]1cc(-c2ccccc2)n2c1CCCCC2`, “inactive”; as for `Cc1ccc(CONC(=O)/N=C/N(C)C)cc1`, “inactive”.
As to `COC(=O)N1CCC[C@@]2(CCN(C(c3ccccc3)c3ccccc3)C2)C1`, the AC50 entry was “inactive”.
On the same count and under the same terms, as for `Cc1ccc(-n2c(C)cc(C(=O)CSc3n[nH]c(N)n3)c2C)cc1`, the figure is 10 µM (active).
For the compound `CCOC(=O)NNc1nncc2ccccc12`, the activity, negative = inhibition was 3.81% [at 25.6 µM] (inactive).
For the compound `CC(Sc1nnc(C(C)N(C)C)n1-c1ccc(Cl)cc1)C(=O)Nc1ccc2c(c1)OCO2` (stereo not given), the AC50 is 0.891 µM (active).
In the case of `Cc1cc(N)c2ccccc2[n+]1CCCCCCCCCCCCCC[n+]1c(C)cc(N)c2ccccc21`, the half-maximal activity concentration (AC50) was 10 µM (active).
For `CS[C@]12C(=O)C[C@]3(C)[C@@H](CC[C@@]3(O)C(=O)CO)[C@@H]1CCC1=CC(=O)CC[C@]12C`, the activity, negative = inhibition is -14.7% [at 11.4 µM] (inactive).
`Cc1c(NC(=O)CSc2nnnn2C)c(=O)n(-c2ccccc2)n1C`: the activity, negative = inhibition is -2.31% [at 2.29 µM] (inactive).
As to `Cn1c(=O)[nH]c(=O)c2c1nc(CN1CCOCC1)n2CCCO`, the AC50 entry was “inactive”.
